From PubChem BioAssay (NCI)
Compounds without any hit were thinned out: in the full panel of roughly 83,000, 20% have a hit.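 Step 1: grow cells in 96-well plates. Step 2: add test compound at a single concentration. Step 3: incubate 48 h. Step 4: record percent growth.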 Calls of active or inactive are those of the source. How the source made its calls: active means growth percent below 10; inactive means the rest.

Experiments:
Assay in all cases: NCI-60 one-dose screen, 48 h (100 = growth as untreated, 0 = no growth, -100 = all killed)
Conditions in all cases: 10 µM
NCI-H23 lung = system: NCI-H23 lung
NCI-H226 lung = system: NCI-H226 lung
NCI-H322M lung = system: NCI-H322M lung
HOP-62 NSCLC = system: HOP-62 NSCLC
HOP-92 NSCLC = system: HOP-92 NSCLC
NCI-H522 lung = system: NCI-H522 lung
A549/ATCC NSCLC = system: A549/ATCC NSCLC
786-0 renal = system: 786-0 renal
COLO 205 colon = system: COLO 205 colon
DU-145 prostate = system: DU-145 prostate
K-562 leukemia = system: K-562 leukemia
MALME-3M melanoma = system: MALME-3M melanoma
MDA-MB-231 breast = system: MDA-MB-231 breast
SF-268 CNS = system: SF-268 CNS
SF-295 CNS = system: SF-295 CNS
SF-539 CNS = system: SF-539 CNS
UACC-257 melanoma = system: UACC-257 melanoma
M14 melanoma = system: M14 melanoma
RXF 393 renal = system: RXF 393 renal

Measured: growth

CC(=O)Nc1ccc(-c2cn(-c3cccc(C(=O)Nc4cc(CN5CCOCC5)cc(C(F)(F)F)c4)c3)nn2)cn1
active: NCI-H23 lung -92.6% | NCI-H226 lung -74% | NCI-H322M lung -94.3% | HOP-62 NSCLC -64.1% | HOP-92 NSCLC -77.5% | NCI-H522 lung -53.2% | A549/ATCC NSCLC -74.7% | 786-0 renal -86% | COLO 205 colon -91.5% | DU-145 prostate -40% | K-562 leukemia 0.612% | MALME-3M melanoma -97.1% | MDA-MB-231 breast -95.7% | SF-268 CNS -27.5% | SF-295 CNS -88.6% | SF-539 CNS -100% | UACC-257 melanoma -81.5% | M14 melanoma -90.3%

Cc1ccc(C(=O)NNC(=O)CSc2nc3ccccc3c(=O)[nH]2)cc1
inactive: NCI-H23 lung 98.5% | NCI-H226 lung 92.4% | NCI-H322M lung 99.2% | HOP-62 NSCLC 98.8% | HOP-92 NSCLC 90.6% | NCI-H522 lung 106% | A549/ATCC NSCLC 111% | 786-0 renal 95.2% | COLO 205 colon 97.8% | DU-145 prostate 105% | K-562 leukemia 97.6% | MALME-3M melanoma 91.7% | MDA-MB-231 breast 91.1% | SF-268 CNS 101% | SF-295 CNS 96.3% | SF-539 CNS 98.7% | UACC-257 melanoma 105% | M14 melanoma 108%

COc1ccc(/C=C/C(=O)c2ccc(S(=O)(=O)NCCNc3nc(Nc4ccc(F)cc4)nc(N(C)C)n3)cc2)cc1
inactive: NCI-H23 lung 44.8% | NCI-H226 lung 21.7% | NCI-H322M lung 55.3% | HOP-62 NSCLC 51.2% | A549/ATCC NSCLC 50.1% | 786-0 renal 13.5% | COLO 205 colon 49.2% | DU-145 prostate 28.7% | K-562 leukemia 27.3% | MALME-3M melanoma 49.3% | MDA-MB-231 breast 29% | SF-268 CNS 25.8% | SF-295 CNS 23.3% | SF-539 CNS 41.7% | UACC-257 melanoma 47.9%
active: HOP-92 NSCLC -15.9% | M14 melanoma 7.31%

C=C1CCC2C3(C)COC(c4c(F)cccc4F)OC3CCC2(C)C1CC(O)C1=CCOC1=O (stereo not given)
inactive: NCI-H23 lung 83.5% | NCI-H226 lung 79.3% | NCI-H322M lung 108% | HOP-62 NSCLC 86% | HOP-92 NSCLC 55.4% | A549/ATCC NSCLC 71.9% | 786-0 renal 19.1% | COLO 205 colon 42.4% | DU-145 prostate 68.1% | K-562 leukemia 21.4% | MALME-3M melanoma 96.3% | MDA-MB-231 breast 91.1% | RXF 393 renal 66.1% | SF-268 CNS 98.5% | SF-295 CNS 79.4% | SF-539 CNS 57% | UACC-257 melanoma 74.1% | M14 melanoma 53.9%
active: NCI-H522 lung -33.8%

O=C1Nc2ccc(F)cc2/C1=C/c1cccc(OCc2ccccc2)c1
inactive: NCI-H23 lung 24.8% | NCI-H226 lung 35.3% | NCI-H322M lung 47.6% | HOP-62 NSCLC 48.4% | HOP-92 NSCLC 18.8% | A549/ATCC NSCLC 41.8% | 786-0 renal 33.7% | COLO 205 colon 34.1% | DU-145 prostate 30.4% | MALME-3M melanoma 32.3% | SF-268 CNS 29.9% | SF-295 CNS 35.4% | SF-539 CNS 19.8% | UACC-257 melanoma 26.6% | M14 melanoma 17.3%
active: NCI-H522 lung 5.02% | K-562 leukemia 6.34% | RXF 393 renal -15.9%

COc1nccnc1NS(=O)(=O)c1ccc(NC2=C(Cl)C(=O)c3nc(C)ccc3C2=O)cc1
inactive: NCI-H23 lung 83.7% | NCI-H226 lung 93.4% | NCI-H322M lung 101% | HOP-62 NSCLC 101% | HOP-92 NSCLC 116% | NCI-H522 lung 88% | A549/ATCC NSCLC 105% | 786-0 renal 99.9% | COLO 205 colon 134% | DU-145 prostate 107% | K-562 leukemia 96.3% | MALME-3M melanoma 100% | MDA-MB-231 breast 91.1% | SF-268 CNS 92.9% | SF-295 CNS 97.5% | SF-539 CNS 94% | UACC-257 melanoma 101% | M14 melanoma 112%

O/N=C(\CSc1nnc(-c2c[nH]c3ccccc23)n1-c1ccccc1)c1ccc(Br)cc1
inactive: NCI-H23 lung 14.1% | 786-0 renal 34.7%
active: NCI-H226 lung 6.3% | NCI-H322M lung -72.7% | HOP-62 NSCLC -54.8% | HOP-92 NSCLC -11.2% | NCI-H522 lung -29.7% | A549/ATCC NSCLC -18.2% | COLO 205 colon -41.2% | DU-145 prostate -88.5% | K-562 leukemia -11.1% | MALME-3M melanoma -10.2% | MDA-MB-231 breast -84.2% | SF-268 CNS -55.6% | SF-295 CNS -15% | SF-539 CNS -64.9% | UACC-257 melanoma -8.6% | M14 melanoma -67.7%

Cc1cc(C(F)(F)F)ccc1C(=O)Nc1sc2c(c1C#N)CCC(=O)C2
inactive: NCI-H322M lung 29.8% | A549/ATCC NSCLC 30% | 786-0 renal 12.7% | DU-145 prostate 20.3% | SF-268 CNS 17.1%
active: NCI-H23 lung -28.3% | NCI-H226 lung -13% | HOP-62 NSCLC 1.05% | HOP-92 NSCLC -64.4% | NCI-H522 lung -62.9% | COLO 205 colon -94.4% | K-562 leukemia 2.39% | MALME-3M melanoma -82.5% | MDA-MB-231 breast -73.4% | RXF 393 renal -64.9% | SF-295 CNS -25.5% | SF-539 CNS -79.9% | UACC-257 melanoma -39.5% | M14 melanoma -59.2%
